# From PubChem
# Vc quorum ag – quorum light induction in luxS cqsA deficient V. cholerae. V. cholerae BH1578 lux reporter, luminescence, 6 h. 0.16% of 350,000 active. activation, % at 18.7 µM; in the data active means activation mostly above about 9.7%, no sharp cut-off
# Mtb FBA inh – Mtb fructose-bisphosphate aldolase inhibition. P9WQA3. purified M. tuberculosis FBA, fluorescence read-out. inhibition, % at 1 µM. 2.3% of 360,000 active;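 further: 0% = vehicle and 100% = reference inhibitor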
# Target sequence (P9WQA3 whole entry, looked up): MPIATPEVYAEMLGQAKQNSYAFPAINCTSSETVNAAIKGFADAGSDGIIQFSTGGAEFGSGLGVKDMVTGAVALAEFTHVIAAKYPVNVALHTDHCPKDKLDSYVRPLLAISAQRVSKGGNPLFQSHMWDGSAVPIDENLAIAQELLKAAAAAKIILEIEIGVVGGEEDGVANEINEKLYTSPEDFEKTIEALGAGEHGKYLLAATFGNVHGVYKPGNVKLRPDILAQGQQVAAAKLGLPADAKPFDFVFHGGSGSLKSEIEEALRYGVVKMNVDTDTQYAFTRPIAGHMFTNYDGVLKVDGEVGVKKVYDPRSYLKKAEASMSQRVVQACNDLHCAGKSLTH
# CCHFV vOTU inh – blocks the CCHF virus ovarian tumor domain protease | CCHFV vOTU protease, Pep-AMC fluorescence | inhibition, % at 11.5 µM | 0.55% of 370,000 active | AID 651958; in the data active means inhibition above about 30%; further: 0% = vehicle wells with enzyme and 100% = no enzyme wells
# GDH-TPI counter-1 – inhibits GDH-TPI coupling enzymes, artifact for Mtb FBA screen; GDH-TPI coupled enzyme counterscreen, NADH absorbance; inhibition, % at 4.8 µM; 1.2% of 360,000 active; AID 588335; in the data active means inhibition above about 30%;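 further: 0% = DMSO wells and 100% = wells lacking the enzyme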
# Mtb FBA inh conf – confirmation of M. tuberculosis fructose-bisphosphate aldolase inhibitors; shares compounds with Mtb FBA inh; purified M. tuberculosis FBA, fluorescence read-out; inhibition, % at 1 µM; 78% of 5,600 active; AID 651616;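 further: 0% = vehicle wells and 100% = reference inhibitor wells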
# GDH-TPI counter-2 – GDH-TPI inhibition counter-screen for FBA inhibitors. GDH-TPI coupled enzyme counterscreen, fluorescence. inhibition, % at 1 µM. AID 652141. shares compounds with Mtb FBA inh. 81% of 5,600 active; in the data active means inhibition above about 10%
# Starred values were filed as active, the others as inactive; i = inactive; x = no result shown; + = active, no number. Most compounds without a hit are left out; they make up all but 3.9% or so of the library. Unless noted, no stated cut-off is given here; in the data, active means inhibition above about 27%; inactive means the rest.
SMILES,Vc quorum ag,Mtb FBA inh,CCHFV vOTU inh,GDH-TPI counter-1,Mtb FBA inh conf,GDH-TPI counter-2
CCOc1c2ccc(C(=O)NCCc3ccc(C)cc3)cc2nn1CC,-0.4,50.6*,-52.2,1.3,121.4*,104.6*
COc1ccc(-c2c(-c3cc(OC)cc(OC)c3)n(C)c3ccc(-c4ccc(OC)cc4F)cc23)cc1,-0.7,4.9,1.3,14.1,x,x
COc1ccc(Nc2c(CC(C)C)nc3nc(C)cc(C)n23)cc1,x,x,3.4,x,x,x
CCOCCNC(=O)c1ccc2c3c(cccc13)CC2,i,80.7*,-12.9,1.2,47.3*,36.1*
CC1C(c2ccccc2)=Nn2c(=O)n(-c3ccccc3)c(=O)n21 (stereo not drawn),5.9,103.4*,-19.9,0.9,+,+
COc1cc(-c2nc(-c3ccc4c(c3)-c3ccccc3S4(=O)=O)c(-c3ccccc3)[nH]2)cc(OC)c1O,1.7,-2.1,16.5,9.2,x,x
Cc1nc(-c2ccc(NC(=O)/C=C\C(=O)O)cc2)cs1,-0.6,3.3,-10.1,-3.2,x,x
CCCCCC(=O)N1C[C@H](O)[C@@H](n2cc(C3CC3)nn2)C[C@@H]1c1ccc(C)cc1,-0.2,0.2,-2.4,-2.8,x,x
COc1cc2c3nc4n(c(=O)c3n(CC(=O)NCC3CCCO3)c2cc1OC)CCS4 (stereo not drawn),i,62.6*,-8.9,14.2,179.8*,174.2*
COc1ccc(OC)c(/C=N/NC(=O)CC(=O)NC2CCCCC2)c1,-0.2,104.7*,-122.5,2.2,152.2*,122.3*
COc1ccc(/C=N\NC(=O)Cc2cccs2)c(OC)c1OC,x,x,-6.2,x,x,x
NC(=O)c1nsc(C(=O)N(c2ccccc2F)C(C(=O)NCc2ccc(F)cc2)c2ccc(O)cc2)c1N (stereo not drawn),0.8,35.1*,-47.9,2.3,144.6*,106.8*
Cc1cc(C)c(C)c(S(=O)(=O)NC2CCN(Cc3ccccc3)CC2)c1C,-0.3,1.4,19.8,0.3,x,x
Cc1cc(C)c(C(=O)CSc2nnc(C)c(=O)[nH]2)cc1C,0.3,4.8,5.2,2.6,x,x
COc1ccc(C2C3=C(CCCC3=O)Nc3c(-c4ccccc4)c(C)nn32)cc1 (stereo not drawn),i,97.0*,x,45.2*,168.6*,135.2*
NC(=S)N=Nc1c(O)[nH]c2ccc(F)cc12,-0.7,-0.2,13.1,27.9,x,x
O=C(NCCO)c1ccc2[nH]c3ccccc3c2c1,9.7,34.7*,-5.7,-11.1,-2.1,-4.2
COc1nccnc1NS(=O)(=O)c1ccc(N=Cc2c(C)[nH]n(-c3ccc(Cl)cc3)c2=O)cc1,x,x,2.3,x,x,x
CC1CCC2(CC1)NC(=O)N(CC(=O)Nc1ccc3c(c1)OCO3)C2=O (stereo not drawn),i,-2.6,-11.4,-11.8,x,x
Cc1c(C)c2ccc(OC(C)C(=O)NCCCN3CCOCC3)c(C)c2oc1=O (stereo not drawn),1.0,32.1*,0.1,-0.5,73.7*,59.5*
CCOC(=O)C1CCN(C(=O)Nc2ccc3nc(C)c(C)nc3c2)CC1,1.0,78.1*,-102.3,11.4,114.6*,77.1*
Cc1c(OCC(=O)N[C@H](C(=O)O)c2ccccc2)ccc2c3c(c(=O)oc12)CCCC3,-0.4,30.7*,-15.0,10.8,6.5,-3.9
COc1ccccc1NC(=O)c1coc(=O)c(Br)c1,i,62.7*,-22.9,5.5,52.1*,46.1*
CC(=O)C1=C(O)C(=O)N(c2ccc(S(=O)(=O)Nc3nccs3)cc2)C1c1ccc([N+](=O)[O-])cc1 (stereo not drawn),-0.4,-3.4,5.0,28.0,x,x
CCN(CC)C(=O)c1sc2nc(-c3ccccn3)[nH]c(=O)c2c1C,i,9.0,6.2,29.9,x,x
SMILES,Vc quorum ag,Mtb FBA inh,CCHFV vOTU inh,GDH-TPI counter-1,Mtb FBA inh conf,GDH-TPI counter-2
Cc1ccc(C(=O)N2CCN(S(=O)(=O)c3ccccc3C#N)CC2)cc1S(=O)(=O)N1CCOCC1,-0.3,1.1,-5.2,-0.4,x,x
O=C(Cn1cnc2cc([N+](=O)[O-])ccc2c1=O)NCc1ccccc1,i,5.1,-6.5,1.3,x,x
CN(C(=O)Nc1ccccc1)C1CCS(=O)(=O)C1 (stereo not drawn),i,0.7,5.4,1.1,x,x
Cc1c(C)c2cc(Cl)c(OCC(=O)NC3CC(C)(C)NC(C)(C)C3)cc2oc1=O,-0.2,18.8,-5.4,14.8,x,x
Cn1c(N)nc2ccccc2c1=O,0.5,28.1*,-23.8,-0.7,34.1*,22.3*
CC1=CC(c2ccccc2)n2nc(NC(=O)CCCC(=O)O)nc2N1 (stereo not drawn),i,61.7*,-63.1,-5.2,83.0*,72.8*
CCN1C[C@]2(COC(=O)c3ccccc3N)CC[C@H](OC)C34[C@@H]5C[C@H]6[C@H](OC)[C@@H]5[C@](O)(C[C@@H]6OC)[C@@](O)([C@H]13)[C@@H](OC)[C@@H]42,-5.6,43.1*,-48.0,2.0,59.2*,39.2*
Cc1cc2[nH]c(=O)cc(-c3ccccc3)n2n1,-1.2,34.0*,-32.9,6.5,153.3*,119.8*
O=C(NCc1ccccc1)C1Cc2c(-c3ccc4c(c3)OCO4)ccnc2O1 (stereo not drawn),-0.4,64.8*,-5.8,4.5,+,+
Cc1cccnc1NC(=O)Nc1cccc2ccccc12,i,56.3*,-13.0,-2.3,89.9*,73.1*
CCN(C(=O)c1cc2c(=O)n3cccc(C)c3nc2n1CCCOC)C1CCCCC1,i,37.8*,-29.0,12.9,103.1*,84.8*
COc1ccc2cc(OC)c(C(=O)N3CCOCC3)cc2c1,-0.1,35.7*,-28.1,-7.5,-2.1,-4.5
Cc1cccn2c(=O)c3cc(C(N)=S)c(=N)n(CCCOC(C)C)c3nc12,-0.3,62.6*,-88.7,15.9,5.7,0.2
Nc1nnc(-c2ccc(Cl)cc2)o1,i,8.7,-9.2,2.5,x,x
CCC(C)NC(=S)Nc1ccc2nc(N3CCOCC3)cc(C)c2c1 (stereo not drawn),-1.4,28.6*,-36.2,5.7,0.8,-2.0
COC(=O)c1cc2cc(OC)ccc2n1C,-0.5,5.4,-6.6,3.4,x,x
O=C(NCc1ccccn1)c1cc(-c2ccccc2)nc2ccccc12,i,5.1,-10.1,2.5,x,x
Cc1ccc(S(=O)(=O)CCC(=O)OC(C)C(=O)Nc2ccc(N3CCOCC3)cc2)cc1 (stereo not drawn),0.7,-0.7,0.9,-2.5,x,x
Cc1cccn2c(=O)c3cc(C(=O)NC4CCCCC4)c(=N)n(Cc4ccccc4)c3nc12,-0.6,61.7*,-39.8,4.2,103.0*,89.2*
CCc1ccc(Nc2n[n+](-c3ccccc3)c(-c3ccc(N(CC)CC)cc3)s2)cc1,-0.8,51.4*,16.3,7.6,36.3*,34.8*
C/C(=N\N=C(N)N)c1ccc(Cl)cc1Cl,-1.4,28.4*,1.2,0.6,28.7*,17.1*
COC(=O)[C@@]1(C(C)C)N=C(c2cc(OC)c(OC)c(OC)c2)[C@]2(O1)C(=O)N(Cc1ccc(OC)cc1)c1ccc(Br)cc12,x,x,3.2,x,x,x
CC(=O)Nc1ccc2[nH]c3ccccc3c2c1,i,0.7,-12.1,16.7,x,x
COc1cccc2c1cc1c(=O)n(CC(=O)NCCCc3ccccc3)nc(C)n12,-0.6,13.9,x,2.5,x,x
CN(C)CCn1c(SCc2ccccc2C#N)nc2c(sc3ccccc32)c1=O,-0.6,50.4*,-66.0,-1.3,74.6*,59.2*
Cc1cc(=O)oc2cc(OCC(=O)N3c4ccccc4NC(=O)C3(C)C)ccc12,x,33.6*,-26.2,15.1,107.3*,87.2*
